# According to PubChem BioAssay (Tox21):
# Records with an inconclusive call do not appear. Active and inactive are the calls of the source. Calls come from the whole dose curve; as a rule, active = well fitted cell-killing curve with a large enough effect in the repeat runs; inconclusive = weak or mixed curves, or effect the other way; inactive = flat fitted curve, though single readings scatter.
# Experiment: cAMP Responsive Elements (CRE) small molecule antagonists, cell-based qHTS assay: qHTS cell viability counter screen (AID 2060913); note: nearly all actives have a fitted effect of over 40% in size
# Conditions: CRE-bla HEK293T viability, CellTiter-Glo luminescence, 5 h; series mostly up to 92.4 µM; viability change, negative = cytotoxic: at the top concentration
# How it was run: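 HEK293T CRE-bla, 2,000 cells/well, 18 h preincubation; cpd in DMSO + NKH477 0.25 uM final, 3 h 37 C/5% CO2; LiveBLAzer 2 h RT, then CellTiter-Glo 30 min RT, luminescence.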
# % is set by controls: 0 for no effect and ±100 for the full control effect; potency is the fitted concentration of half-maximal effect.
Compound,"viability change, negative = cytotoxic",Potency
CNc1c2c(nn1C)CCCC2,-0.578% [at 42.5 µM] (inactive),–
Brc1ccccn1,9.87% (inactive),–
CN1CCN(c2cc3c(nn2)Oc2ccccc2N3C)CC1,4.41% [at 18.9 µM] (inactive),–
CCN(CC)CCNC(=O)COc1ccc(Cl)cc1,9.29% [at 42.5 µM] (inactive),–
Cc1cccc(C(=O)O)c1,–,inactive
CC(C)(C)c1cc(CCC(=O)OCC(COC(=O)CCc2cc(C(C)(C)C)c(O)c(C(C)(C)C)c2)(COC(=O)CCc2cc(C(C)(C)C)c(O)c(C(C)(C)C)c2)COC(=O)CCc2cc(C(C)(C)C)c(O)c(C(C)(C)C)c2)cc(C(C)(C)C)c1O,0.609% [at 42.5 µM] (inactive),–
C=CCCCCCCCCCCCCCCCC,-4.37% [at 8.39 µM] (inactive),–
Cc1ccc(O)c([C@H](CCN(C(C)C)C(C)C)c2ccccc2)c1,-14.1% [at 42.5 µM] (inactive),–
Nc1ccc(N)c2ccccc12,-20.2% (inactive),–
CO/N=C1\CN(c2nc3c(cc2F)c(=O)c(C(=O)O)cn3C2CC2)CC1CN (centres undefined),-0.36% [at 42.5 µM] (inactive),–
OCC(O)c1ccccc1 (centres undefined),-3.2% (inactive),–
CCN(CC#N)c1cccc(C)c1,-0.294% (inactive),–
C1CCN(CN2CCCCC2)CC1,-0.953% (inactive),–
Cc1ccc(C(=O)Oc2ccc(C(O)CNC(C)(C)C)cc2OC(=O)c2ccc(C)cc2)cc1 (centres undefined),-13.8% [at 42.5 µM] (inactive),–
O=C(CS(=O)Cc1ccco1)NC/C=C\COc1cc(CN2CCCCC2)ccn1 (centres undefined),8.37% [at 42.5 µM] (inactive),–
CC(C)COC(=O)c1ccc(N)cc1,6.18% [at 42.5 µM] (inactive),–
Cc1nc(-c2ccccn2)ncc1C(=O)Nn1cc(C)c2cc(F)ccc21,-8.68% (inactive),–
Cc1cc(C)cc(N)c1,-4.67% (inactive),–
CCc1cccc(C)c1N(C(=O)CS(=O)(=O)O)C(C)COC (centres undefined),9.63% (inactive),–
CC(=O)N(c1onc(C)c1C)S(=O)(=O)c1ccc(N)cc1,0.579% [at 42.5 µM] (inactive),–

Compound,"viability change, negative = cytotoxic",Potency
CCCCC/C=C\C/C=C\CCCCCCCC(=O)O,–,inactive
CCOc1nc2cccc(C(=O)OC(C)OC(=O)OC3CCCCC3)c2n1Cc1ccc(-c2ccccc2-c2nn[nH]n2)cc1 (centres undefined),–,48.5 µM (active)
C#C[C@]1(O)CC[C@H]2[C@@H]3CCC4=Cc5oncc5C[C@]4(C)[C@H]3CC[C@@]21C,–,inactive
OC[C@H]1O[C@@H]2O[C@H]3[C@H](O)[C@@H](O)[C@@H](O[C@H]4[C@H](O)[C@@H](O)[C@@H](O[C@H]5[C@H](O)[C@@H](O)[C@@H](O[C@H]6[C@H](O)[C@@H](O)[C@@H](O[C@H]7[C@H](O)[C@@H](O)[C@@H](O[C@H]8[C@H](O)[C@@H](O)[C@@H](O[C@H]1[C@H](O)[C@H]2O)O[C@@H]8CO)O[C@@H]7CO)O[C@@H]6CO)O[C@@H]5CO)O[C@@H]4CO)O[C@@H]3CO,–,inactive
O=c1[nH]c2ccccc2n1CCCN1CCN(C(c2ccccc2)c2ccccc2)CC1,-1.01% [at 42.5 µM] (inactive),–
CCCCNc1ccc(C(=O)OCCOCCOCCOCCOCCOCCOCCOCCOCCOC)cc1,-0.903% [at 42.5 µM] (inactive),–
FC(F)(F)c1ccc(Cl)c(Cl)c1,–,inactive
CCCCCCOCCOCCO,–,inactive
C=C(CC)C(=O)c1ccc(OCC(=O)O)c(Cl)c1Cl,–,inactive
CCCCC(CC)CCC(CC(C)C)OS(=O)(=O)O (centres undefined),5.84% (inactive),–
NCCCN(CCO)CCO,-1.28% (inactive),–
O=C1C(CCS(=O)c2ccccc2)C(=O)N(c2ccccc2)N1c1ccccc1 (centres undefined),-6.64% [at 42.5 µM] (inactive),–
Cc1[nH]cnc1-c1ccc(Cl)cc1,0.591% [at 42.5 µM] (inactive),–
O=C(NCN1CCOCC1)c1cnccn1,0.0803% [at 42.5 µM] (inactive),–
CC(C)(C)C1CCC(CC2=C(O)c3ccccc3C(=O)C2=O)CC1 (centres undefined),6.86% [at 42.5 µM] (inactive),–
COc1ccc(CCN2CCC(Nc3nc4ccccc4n3Cc3ccc(F)cc3)CC2)cc1,–,35.1 µM (active)
c1ccc([C@H]2CN3CCSC3=N2)cc1,0% [at 42.5 µM] (inactive),–
Cc1c(Cn2ccnc2)c2ccccc2n1CCC(=O)O,1.83% [at 42.5 µM] (inactive),–
COc1nc(N)nc2nc[nH]c12,14.2% (inactive),–
